PubChem BioAssay AID463190 (Sanford-Burnham Center for Chemical Genomics, 2010)
Out of some 330,000 compounds screened, about 7,300 (2.2%) were called active. This is one part of a sample in which actives are shown more often than they occur. Unmarked numbers belong to inactive results.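 The calls were made as follows: active = inhibition of at least 40%; inactive = the rest.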

Assay: growth inhibitors of tim10-1 mutant yeast, primary screen, luminescence, uHTS (AID 463190);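 also: mutant grown at 25 °C; 0% = DMSO wells with yeast and 100% = wells holding no yeast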
Conditions: S. cerevisiae tim10-1 ts strain growth, BacTiter-Glo, 24 h; at 20 µM; hits give high values

Structure (SMILES)	inhibition
Cc1nonc1C1CCCN1C(=O)c1cc(COc2cccc(C(F)(F)F)c2)on1 (centres undefined)	46.1% (active)
Cc1cccc(/C=N/NC(=O)CNc2cccc3ccccc23)n1	23.6%
O=C(Nc1ccccc1)/C(=C\c1ccco1)NC(=O)c1ccco1	23.3%
CCc1cccc(C)c1NS(=O)(=O)c1c(C)nc2sccn2c1=O	21.8%
CCOC(=O)c1cc(-c2ccccc2C)n(Cc2cc(C)no2)n1	9.65%
O=C(O)c1cccnc1Sc1ncnc2sc3c(c12)CCC3	-4.59%
Cc1nc2ccccc2cc1OCc1ccc(F)cc1	40.5% (active)
Nc1ccc(-c2nnc(-c3ccccc3)o2)cc1	-11.5%
CC(C)(C)Nc1nc(-c2ccccn2)nc2ccccc12	-7.74%
COc1ccc(N(CC(=O)N/N=C/c2cccs2)S(=O)(=O)c2ccc(OC)c(OC)c2)cc1	11.7%
COc1ccc(-c2cc(C3CCN(c4ncccc4[N+](=O)[O-])CC3)[nH]n2)cc1	49.2% (active)
COc1ccc(OC)c2sc(NC(=O)C3COc4ccccc4O3)nc12 (centres undefined)	47.3% (active)
Cc1cc(NC(=O)CSc2nc(C(C)C)nc3sc4c(c23)CCC(C)C4)no1 (centres undefined)	4.7%
S=c1[nH]nc(CSCc2ccc(Cl)cc2Cl)n1-c1ccccc1	41.3% (active)
Fc1cccc(Cl)c1CSc1ccc(-c2ccco2)nn1	45.4% (active)
CC(=O)c1cccc(NC(=O)C2CCCN(S(=O)(=O)c3cccc4nonc34)C2)c1 (centres undefined)	-2.16%
CC(CNS(=O)(=O)c1ccc(Br)cc1)CN(C)C (centres undefined)	6.17%
COc1ccc(NC(=O)CN(C)C(=O)c2n[nH]c3ccccc23)cc1	9.05%
Cc1nc(NC(=O)CN(C)S(=O)(=O)c2ccc(Cl)cc2)sc1C	4.21%
OC(COCCC12CC3CC(CC(C3)C1)C2)CN1CCCCC1 (centres undefined)	4.4%
COc1ccc(/C(=N\O)c2nccc3cc(OC)c(OC)cc23)cc1OC	17.4%
Cc1ccc(SC(CC(=O)c2ccc(C(C)(C)C)cc2)C(=O)O)cc1 (centres undefined)	40.7% (active)

Structure (SMILES)	inhibition
COc1ccc(CCNC(=O)c2cnc(Cl)c(Cl)c2)cc1	17.4%
NC(=O)C1CCN(C(=O)/C(=C/c2ccco2)NC(=O)c2ccccc2)CC1	-8.85%
CCC(C(=O)NC1CCCC1)N(C(=O)Cn1nnc(-c2ccc(C)o2)n1)c1ccc(OC)c(OC)c1 (centres undefined)	18.2%
CCSc1ncnc2c(C#N)c3n(c12)CCCCC3	-13.6%
COC(=O)c1ccc(COc2ccc(/C=C/C(=O)c3ccc(OC)c(CSCC(=O)O)c3)cc2OC)cc1	29.5%
COc1cc(SC)ccc1C(=O)NCCOc1ccccc1Cl	20%
Cc1cc(-c2nnc(CCC(=O)NC(c3ccccc3)c3ccccc3)o2)no1	-7.23%
O=C1c2ccccc2C(=O)c2c1cccc2N1CCN(Cc2ccccc2)CC1	49.4% (active)
CC1CCCCN1CC(=O)NCc1ccc2c(c1)OCO2 (centres undefined)	4.67%
COc1cc(C(=O)NCC(=O)NCCSc2ccc(Br)cc2)cc(OC)c1OC	9.46%
CC1=NN(C(N)=S)C(=O)C1N=Nc1cc(Cl)ccc1Cl (centres undefined)	38.6%
CCCCSc1[nH]c(=O)c(C(=O)OCC)cc1C#N	-14.3%
Cc1cc(C(=O)OCC(=O)Nc2ccc(F)c(F)c2)c(C)o1	-15.7%
COc1ccc(NC(=O)/C(Cl)=C(/Cl)S(=O)Cc2ccc(C)cc2)cn1 (centres undefined)	30.1%
COc1ccc(CNC(=O)/C(C#N)=C/c2cccc(OC)c2OC)cc1	63.8% (active)
COc1ccc(-c2nc3cnccn3c2NC(C)(C)CC(C)(C)C)cc1O	32.9%
COc1ccc(OCC(=O)Nc2ccc(NC(=O)c3ccco3)c(C)c2)cc1	-11.8%
Cc1n[nH]c(=O)c2c(NC(=O)COC(=O)c3ncc(Cl)c(Cl)c3Cl)oc(C)c12	10.5%
CN1C(=O)[C@H]2[C@@H](/C=C/c3ccccc3)N3C(=O)CN(Cc4ccc(-c5ccccc5)cc4)C(=O)[C@@]3(C)[C@H]2C1=O	1.58%
CC(C(=O)O)n1cnc2sc3c(c2c1=O)CCCC3 (centres undefined)	2.4%
CCSC1=C(C#N)C(=O)n2c1cc1c2CCCC1	58.8% (active)
CC(C)(CNC(=O)c1cc(=O)[nH]c2ccccc12)N1CCOCC1	-7.73%

Structure (SMILES)	inhibition
O=C(Nc1ccccc1)c1nnsc1S(=O)(=O)c1ccc(Cl)cc1	87.7% (active)
COc1ccc(-c2onc(C)c2-c2ccc3c(c2)OCCO3)c(O)c1	22.7%
Cc1occc(=O)c1OCc1ccc(F)cc1	1.21%
CCCN(C(=O)CSc1nnnn1C)c1c(N)n(Cc2ccccc2)c(=O)[nH]c1=O	-2.11%
Cc1cccc(C(=O)N2CCC(c3nc4ccccc4s3)CC2)c1	20.6%
S=c1[nH]nc(-c2ccncc2)n1/N=C/c1ccccc1Cl	13.5%
N#Cc1ccc(CSc2ncccn2)cc1	-2.68%
Cn1c(=O)[nH]c(=O)c2c1nc(N1CCN(C(c3ccccc3)c3ccccc3)CC1)n2CCO	10.4%
CC(=NNC(=O)c1ccc2nc[nH]c2c1)c1ccc(Br)cc1	9.94%
COc1ccc(N2CCN(C(=O)CCNC(=O)c3ccc(Br)cc3)CC2)cc1	12.6%
Cc1ccc(-n2nc(C)c(/C=N/NC(=O)c3cccs3)c2Cl)cc1	-6.6%
COc1ccc(NC(=O)c2ccccc2[N+](=O)[O-])cc1OC	15.9%
CCC(C)(C)n1nnnc1C(c1cccs1)N1CCN(c2nc3ccccc3s2)CC1 (centres undefined)	36.1%
CCCCNC(=S)N/N=C1\CCCCc2ccccc21	47.7% (active)
COc1ccccc1N1CCN(C(=O)c2cc(=O)c3cc(C)ccc3o2)CC1	36.5%
CC(C)c1ccc(S(=O)(=O)NC2CCCC2)cc1	19%
O=C(c1ccc(CSc2ccccc2)cc1)N1CCCCCC1	42.3% (active)
COc1cccc(/C=C/C(=O)OCC(=O)N2CCN(c3ccccc3)CC2)c1	17.4%
CC(=O)Cc1nsc(NC(=O)c2csc3c2CCCC3)n1	41.9% (active)
O=C(NCc1ccc2c(c1)OCO2)C(=O)NCC1OCCN1S(=O)(=O)c1ccc(F)cc1 (centres undefined)	-2.49%
